Only some compounds are listed: those with a hit (about 4.2% of all), similar ones and a draw of the others.
esBAF inh: Bmi1 luciferase reporter increase in mESCs, primary screen, esBAF inhibitor project, mouse ES cells, Bmi1 luciferase knock-in, single point; 350,000 compounds, 2% hits; reporter increase, % at 12.5 µM; AID 602393, 2012; 24 h; 100% = twice the neutral-well signal; in the data active means activation above about 40%; inconclusive means no clear call, values can overlap the other calls;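 further: a rise in the Bmi1 reporter signal indicates esBAF inhibition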
hgDAF-12 ag: H. glycines DAF-12 receptor agonists, primary screen, cell-based, luminescence, HEK293, GAL4 fusion, UAS-luciferase. HEK293 GAL4-hgDAF12 UAS-luciferase reporter, agonist luminescence; normalized to butyrate control. Nuclear hormone receptor DAF-12 (Heterodera glycines), GAL4 fusion. AID 687014, 2013. 370,000 compounds, 1.8% hits. activation, % at 6.8 µM;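 active means activation above a cutoff set at the mean of all screened compounds plus 3 SD, cut at about 10% in these data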
ssDAF12 agonist: S. stercoralis DAF-12 nuclear receptor activators, primary screen, cell-based, luminescence, HEK293, GRIP1 co-expression, lit1-tk-luc; Nuclear hormone receptor DAF-12 (Strongyloides stercoralis); HEK293 ssDAF-12/GRIP1 lit1-tk-luc reporter; % of 3 µM dafachronic acid response; activation, % at 6.8 µM; 370,000 compounds, 1% hits;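 active means activation above the mean over all tested compounds plus 3 SD, cut at about 0.9% in these data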
hcDAF12 agonist: H. contortus DAF-12 nuclear receptor activators, primary screen, cell-based, luminescence, HEK293, lit1-tk-luc reporter | HEK293 hcDAF-12 lit1-tk-luc reporter; 0% DMSO, 100% Δ7-dafachronic acid | activation, % at 6.8 µM | 370,000 compounds, 1.4% hits | AID 652067, 2013;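 active means activation above the mean of all tested compounds plus 3 SD, cut at about 5.5% in these data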
DAX1 StAR inh: DAX1 (NR0B1) inhibitors on StAR promoter, primary screen, cell-based, luminescence, SF-1 (NR5A1), full-length DAX-1 | inhibition, % at 6.8 µM | HEK293T StAR-luciferase reporter, SF-1/DAX-1 repression relief | 370,000 compounds, 1.1% hits;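 active means inhibition above the mean over all tested compounds plus 3 SD, cut at about 3.6% in these data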;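 further: higher inhibition means more luminescence from relief of DAX-1 repression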
Wnt act: Wnt/beta-catenin pathway activators, primary screen, cell-based, plate reader, single point; Wnt/beta-catenin reporter cell assay, activator; activation, % at 9.35 µM; 300,000 compounds, 1.2% hits; AID 743398, 2014; in the data active means activation above about 30%, passing the limit was not always enough; inconclusive means no clear call, values can overlap the other calls
LXRb hcDAF ctr: LXR agonists, Gal4 luciferase reporter, confirmation, counter-screen for hcDAF-12 agonist project, cell-based, luminescence, HEK293, H. contortus campaign; 3,400 tested, under 10 active; AID 743027, 2013; shares compounds with hcDAF12 agonist; activation, % at 6.8 µM; HEK293 Gal4-LXR tk-luc reporter, 24 h; normalized: DMSO 0%, positive control 100%;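 active means mean percent activation of the reporter above a cutoff set as the average over tested compounds plus their standard deviation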
Target sequence (P55055 whole entry, looked up, the tested form may be a part): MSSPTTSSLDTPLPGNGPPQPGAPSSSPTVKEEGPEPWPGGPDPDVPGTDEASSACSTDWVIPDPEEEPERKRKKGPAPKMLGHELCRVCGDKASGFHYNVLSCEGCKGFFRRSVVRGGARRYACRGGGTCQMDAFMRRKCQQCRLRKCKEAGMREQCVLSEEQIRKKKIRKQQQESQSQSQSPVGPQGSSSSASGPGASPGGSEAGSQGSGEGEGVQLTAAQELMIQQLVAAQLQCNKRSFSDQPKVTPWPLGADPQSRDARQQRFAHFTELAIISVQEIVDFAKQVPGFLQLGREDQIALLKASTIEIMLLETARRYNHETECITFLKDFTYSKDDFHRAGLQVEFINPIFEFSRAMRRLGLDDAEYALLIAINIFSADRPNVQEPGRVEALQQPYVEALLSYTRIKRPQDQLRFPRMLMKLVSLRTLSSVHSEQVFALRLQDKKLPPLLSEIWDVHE
hcDAF12 conf: H. contortus DAF-12 receptor agonists, confirmation, cell-based, luminescence, HEK293, lit1-tk-luc, triplicate; AID 743032, 2013; shares compounds with hcDAF12 agonist; HEK293 hcDAF-12 lit1-tk-luc reporter; % of Δ7-dafachronic acid response; activation, % at 6.8 µM; 3,400 compounds, 61% hits;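 active means mean activation across triplicate tests above the threshold derived from the earlier primary screen, cut at about 5.5% in these data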
Each line names hits and unclear results; the compound was inactive in the other large screens (follow-up assays come after a bar, where shown).

O=C(CCCc1ccccc1)c1ccc2c(c1)OCCO2	none
O=C(c1cccnc1)N1C[C@H]2[C@@H](c3ccccc31)[C@@H](CO)N2Cc1ccc2c(c1)OCO2	none (no result: hgDAF-12 ag, ssDAF12 agonist, hcDAF12 agonist, DAX1 StAR inh, Wnt act)
COc1ccccc1C(=O)NNC(=O)CCCN1C(=O)/C(=C/c2cccs2)SC1=S	none (no result: esBAF inh, Wnt act)
CCN(CCO)C(=O)CC1C(=O)NCCN1Cc1c(F)cccc1Cl (stereo unspecified)	hcDAF12 agonist 11 | LXRb hcDAF ctr inactive | hcDAF12 conf inactive
COc1ccccc1C(=O)CC(=O)c1ccccc1	esBAF inh inconclusive, hgDAF-12 ag 11, ssDAF12 agonist 1.5, hcDAF12 agonist 6.7 | LXRb hcDAF ctr inactive | hcDAF12 conf 11
CCO/C(C)=N/Oc1cccc(N(C)C)c1	none
O=C(NC(=S)Nc1ccccc1N1CCCC1)c1ccco1	hcDAF12 agonist 7.6 (no result: esBAF inh) | LXRb hcDAF ctr inactive | hcDAF12 conf inactive
Cc1cnc(NC(=O)CCCc2nc3ccccc3s2)s1	hgDAF-12 ag 12, ssDAF12 agonist 5.3, hcDAF12 agonist 10 (no result: esBAF inh, Wnt act) | LXRb hcDAF ctr inactive | hcDAF12 conf 6.9
CC(C)C#Cc1cnc2c(c1)C(=O)N([C@H](C)CO)C[C@@H](C)[C@H](CN(C)Cc1ccccn1)O2	none (no result: hgDAF-12 ag, ssDAF12 agonist, hcDAF12 agonist, DAX1 StAR inh, Wnt act)
COc1ccc(C(=O)N2C[C@H]3[C@@H](c4ccccc42)[C@@H](CO)N3C(=O)c2cccc(F)c2)cc1	none (no result: hgDAF-12 ag, ssDAF12 agonist, hcDAF12 agonist, DAX1 StAR inh, Wnt act)
CCCC(C)NC(=O)Cc1ccccc1[N+](=O)[O-] (stereo unspecified)	ssDAF12 agonist 1.1, hcDAF12 agonist 7.3 (no result: esBAF inh) | LXRb hcDAF ctr inactive | hcDAF12 conf 5.9
O=C(NCc1ccccc1)C1(C(=O)C2CC2)CC(c2ccccn2)=NO1 (stereo unspecified)	none (no result: esBAF inh, Wnt act)
Cc1sc(NC(=O)c2ccc(Cl)s2)c(C(N)=O)c1C	hgDAF-12 ag 13, ssDAF12 agonist 2.0, hcDAF12 agonist 10, Wnt act 42 | LXRb hcDAF ctr inactive | hcDAF12 conf 14
O=C(Nc1nc(-c2ccccn2)cs1)c1ccco1	none (no result: esBAF inh)
COc1ccc(NC(=O)N(C)C[C@H]2Oc3ncc(-c4ccc(C#N)cc4)cc3C(=O)N([C@@H](C)CO)C[C@@H]2C)cc1	none (no result: hgDAF-12 ag, ssDAF12 agonist, hcDAF12 agonist, DAX1 StAR inh, Wnt act)
CC1=C/C(=C\c2ccc(Br)o2)C(=O)O1	none (no result: esBAF inh)
O=C(c1ccccc1)N1CCN(c2nc3ccc([N+](=O)[O-])cc3s2)CC1	none (no result: esBAF inh)
O=C(NC(=S)Nc1cccc2cccnc12)c1cccs1	hcDAF12 agonist 6.6, Wnt act inconclusive (no result: esBAF inh) | LXRb hcDAF ctr inactive | hcDAF12 conf inactive
O=C(Nc1cc(Br)ccc1O)c1cc(-c2ccccc2)on1	none
CNC[C@@H]1Oc2cc(C#CC3CCCC3)ccc2S(=O)(=O)N([C@@H](C)CO)C[C@H]1C	none (no result: hgDAF-12 ag, ssDAF12 agonist, hcDAF12 agonist, DAX1 StAR inh, Wnt act)
COCC(=O)Nc1ccc2c(c1)OCO2	none (no result: esBAF inh)
OCCCNc1ncnc2c1cnn2-c1ccc(Cl)cc1	hcDAF12 agonist 7.4 | LXRb hcDAF ctr inactive | hcDAF12 conf inactive
CC(=O)c1ccc(NC(=O)c2sc3nc(C)c(C)c(C)c3c2N)cc1	esBAF inh inconclusive, ssDAF12 agonist 1.2, hcDAF12 agonist 8.2 | LXRb hcDAF ctr inactive | hcDAF12 conf 5.8
Cc1cc(C)c(C(=O)Nc2ccc3c(c2)OCCO3)c(C)c1	esBAF inh inconclusive
Cc1cc(C)cc(NC(=S)Nc2ccccn2)c1	hcDAF12 agonist 7.5 (no result: esBAF inh) | LXRb hcDAF ctr inactive | hcDAF12 conf inactive
O=C(Nc1ccc(Br)cc1)c1cc2ccccn2n1	hgDAF-12 ag 13, hcDAF12 agonist 6.9, Wnt act 53 (no result: esBAF inh) | LXRb hcDAF ctr inactive | hcDAF12 conf inactive
CNC[C@@H]1Oc2ccc(NS(=O)(=O)c3c(C)noc3C)cc2CC(=O)N([C@H](C)CO)C[C@H]1C	none (no result: hgDAF-12 ag, ssDAF12 agonist, hcDAF12 agonist, DAX1 StAR inh, Wnt act)
C=CCOc1ccc(C(c2c(C(=O)O)[nH]c3ccccc23)c2c(C(=O)O)[nH]c3ccccc23)cc1	hcDAF12 agonist 7.5 | LXRb hcDAF ctr inactive | hcDAF12 conf 7.6
Cc1ccn2cc(-c3ccc(O)c(O)c3)nc2c1	hcDAF12 agonist 7.0 | LXRb hcDAF ctr inactive | hcDAF12 conf 7.5
O=C(CNc1cccc2ccccc12)c1ccc([N+](=O)[O-])cc1	hcDAF12 agonist 6.8 (no result: esBAF inh, Wnt act) | LXRb hcDAF ctr inactive | hcDAF12 conf inactive
COc1ccc(-c2cn3cc(Cl)ccc3n2)cc1OC	esBAF inh 69, hcDAF12 agonist 8.6 | LXRb hcDAF ctr inactive | hcDAF12 conf inactive
O=C(CCSCCc1ccccn1)Nc1cc(F)ccc1F	none (no result: esBAF inh)
O=C(NC(=S)Nc1nc(-c2ccccc2)cs1)c1ccco1	hcDAF12 agonist 7.0 | LXRb hcDAF ctr inactive | hcDAF12 conf 7.3
COc1cc2[nH]c3c(=O)n(CCN(C(C)C)C(C)C)cnc3c2cc1OC	none (no result: esBAF inh)
Cc1cc(C)n2nc(Nc3ccccc3)cc2n1	hcDAF12 agonist 7.2 (no result: Wnt act) | LXRb hcDAF ctr inactive | hcDAF12 conf 11
COc1ccc(Nc2nc(-c3c[nH]c4ccccc34)cs2)cc1	hcDAF12 agonist 11, Wnt act 40 (no result: esBAF inh) | LXRb hcDAF ctr inactive | hcDAF12 conf inactive
O=C(C[C@H]1CC[C@H]2[C@@H](COC[C@H](O)CN2CC2CCCCC2)O1)NCC1CC1	none (no result: hgDAF-12 ag, ssDAF12 agonist, hcDAF12 agonist, DAX1 StAR inh, Wnt act)
